Structures are written as SMILES. The panel holds about 83,000 compounds, 20% with a hit somewhere; the sample as a whole holds those more often.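 Assay: single dose, 48 h. Readout: percent growth (0 = no net growth; negative = cell death). Active: <10.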 Active and inactive are the calls of the source.

In the first assay the test system is IGROV1 ovarian. As to the kind of experiment: NCI-60 one-dose screen, 48 h (100 = growth as untreated, 0 = no growth, -100 = all killed). Particulars: 10 µM unless noted.
Regarding `Nc1nc(-c2cc3c(cc2Cl)NC(=O)/C3=C/c2ccc(Cl)cc2)cs1`, the growth was 34.9% (inactive).

Turning to `Cc1cccc(Cc2cnc(NC(=O)CCc3ccc(C)o3)s2)c1`, the growth was 32.2% (inactive).

On to `CC(Cl)(CCl)CS(=O)(=O)c1ccc(Cl)cc1` (stereo unspecified), for which the growth was 115% (inactive).

Take `COc1ccc(Cl)cc1NC(=O)c1cc2c([nH]1)-c1nc(NC(=O)C(C)(C)C)sc1CC2`: the growth was 65.3% (inactive).

Turning to `CC(C)(c1ccc(OCC(O)CNCc2ccco2)cc1)c1ccc(OCC(O)CNCc2ccco2)cc1` (stereo unspecified), the growth was 86.3% (inactive).

On to `O=C1CCC(c2c(O)cc(O)c3c(=O)c(O)c(-c4ccc(O)c(O)c4)oc23)N1` (stereo unspecified), for which the growth was 107% (inactive).

Turning to `COc1ccc(Cn2cc3c(c2-c2cc(OC)c(OC)c(OC)c2)CCc2c(CO)noc2-3)cc1`, the growth was 40.8% (inactive).

Take `CC(=O)Cc1cccnc1`: the growth is 100% (inactive).

On to `CC(/C=C/C=C(\C)[C@H](O)[C@H](C)C(=O)O[C@H]1C[C@H](C)C=C2C=C[C@@]3(C)O[C@@H](O)CC(=O)[C@]3(C)[C@H]21)=C\C=C\C(=O)O`, for which the growth was 5.48% (active).

On to `Nc1nc(-c2cc3c(cc2Cl)NC(=O)/C3=C/c2ccccc2)cs1`, for which the growth is 35.4% (inactive).

With `C=CC(=O)NC(=O)Nc1ccccc1Cl`, the growth was 88.2% (inactive).

As to `CCOC(=O)c1noc2c1CCc1c-2cn(Cc2ccc(OC)cc2)c1-c1cc(OC)c(OC)c(OC)c1`, the growth was 33.2% (inactive).

For `C=C1C(=O)O[C@H]2[C@H]1CC/C(COC(=O)OC/C1=C/CC[C@@]3(C)O[C@H]3[C@H]3OC(=O)[C@@H](CN(C)C)[C@@H]3CC1)=C\CC[C@@]1(C)O[C@@H]21`, the growth is 10.4% (inactive).

Regarding `CC1CCC(C(C)C)C(NN)C1` (stereo unspecified), the growth was 109% (inactive).

Take `Cc1cc(SCc2ccc(Cl)cc2Cl)nc(SCc2ccc(Cl)cc2Cl)n1`: the growth is 99.5% (inactive).

Take `CCCC(C)(C)COC(=O)c1cccc(N)c1`: the growth is 103% (inactive).

As for `O=C1C(Cl)=C(Nc2cccc3cc4ccccc4nc23)C(=O)c2ccccc21`, the growth was 37.2% (inactive).

On to `CN(C)CCCOc1c(Br)cc(/C=C/C(=O)N(C)CCc2cc(Br)c(OCCCN(C)C)c(Br)c2)cc1Br`, for which the growth was 48.2% (inactive).

Take `Nc1nccc(=S)[nH]1`: the growth was 107% (inactive).

`C=C1C(=O)O[C@H]2[C@H]1CC/C(COC(=O)CCCC(=O)OC/C1=C/CC[C@@]3(C)O[C@H]3[C@H]3OC(=O)C(=C)[C@@H]3CC1)=C\CC[C@@]1(C)O[C@@H]21`: the growth is 13.4% (inactive).

For `O=C(NNC(=O)c1ccc([N+](=O)[O-])cc1)c1ccc([N+](=O)[O-])cc1`, the growth was 112% (inactive).

In the case of `COc1cc(C(=O)NNC(=O)c2ccccc2C(=O)O)cc(OC)c1OC`, the growth was 50.2% (inactive).

`O=S(c1ccccc1)c1ccc2nnnn2n1` (stereo unspecified): the growth was 75.8% (inactive).

In the case of `Cc1ncc(CO)c(C(=O)O)c1O`, the growth was 107% (inactive).

Take `CCOC(=O)c1noc2c1CCc1cn(Cc3cc(OC)cc(OC)c3)cc1-2`: the growth is 110% (inactive).

Regarding `CCCCCC/C=N/Nc1ccc([N+](=O)[O-])cn1`, the growth was 105% (inactive).

For the compound `CC[C@@]1(O)C(=O)OCc2c1cc1n(c2=O)Cc2c-1nc1ccccc1c2/C=N/OC(C)(C)C`, the growth was 8.28% (active).

With `CC(=O)Oc1ccc(C(OC(C)=O)OC(C)=O)cc1`, the growth was 109% (inactive).

As to `C=C1C(=O)O[C@H]2[C@H]1CC/C(COC(=O)n1ccnc1C)=C\CC[C@@]1(C)O[C@@H]21`, the growth is 97.7% (inactive).

Turning to `C=C1C(=O)O[C@H]2[C@H]1CC/C(C(=O)NCCOCCOCC(=O)Nc1ccc(OC)c(C(N)=O)c1O)=C\CC[C@@]1(C)O[C@@H]21`, the growth is 98.8% (inactive).

For the compound `Cc1cc(C)c(O)c(C(=O)CC(Br)C(=O)O)c1` (stereo unspecified), the growth is 106% (inactive).

On to `COc1ccc(-c2ccc(NC(=O)Nc3cccc(C(F)(F)F)c3)c(C)n2)cc1`, for which the growth is 91.3% (inactive).

As to `COc1ccc(Cn2cc(COc3ccc4c5ccnc(C)c5n(CCCc5ccccc5)c4c3)nn2)cc1`, the growth was 75.3% (inactive).

As for `O=S(=O)(O)c1ccc(F)cc1`, the growth is 98.8% (inactive).

Take `Cc1nccc2c3ccc(OCc4cn(Cc5ccc(Br)cc5)nn4)cc3n(CCCc3ccccc3)c12`: the growth was 77.4% (inactive).

Turning to `Cl[C@@H]1CCO[C@H](c2cc3ccccc3c3ccccc23)C1`, the growth was 97.9% (inactive).

In the case of `Nc1ncnc2c1c(C(F)(F)F)cn2[C@@H]1O[C@H](CO)[C@@H](O)[C@H]1O`, the growth was 12.9% (inactive).

Turning to `C#C[C@@]1(O)[C@@H](CO)O[C@@H](n2cc(Br)c3c(Cl)ccnc32)[C@@H]1O`, the growth was 61% (inactive).

For a further assay, the system named is OVCAR-3 ovarian. The assay is described as above. Particulars: 10 µM unless noted.
On to `Nc1nc(-c2cc3c(cc2Cl)NC(=O)/C3=C/c2ccc(Cl)cc2)cs1`, for which the growth was 32.8% (inactive).

Regarding `Cc1cccc(Cc2cnc(NC(=O)CCc3ccc(C)o3)s2)c1`, the growth was 2.58% (active).

For `CC(Cl)(CCl)CS(=O)(=O)c1ccc(Cl)cc1` (stereo unspecified), the growth is 110% (inactive).

On to `COc1ccc(Cl)cc1NC(=O)c1cc2c([nH]1)-c1nc(NC(=O)C(C)(C)C)sc1CC2`, for which the growth is 32.8% (inactive).

In the case of `CC(C)(c1ccc(OCC(O)CNCc2ccco2)cc1)c1ccc(OCC(O)CNCc2ccco2)cc1` (stereo unspecified), the growth is 83% (inactive).

As to `O=C1CCC(c2c(O)cc(O)c3c(=O)c(O)c(-c4ccc(O)c(O)c4)oc23)N1` (stereo unspecified), the growth is 101% (inactive).

For the compound `COc1ccc(Cn2cc3c(c2-c2cc(OC)c(OC)c(OC)c2)CCc2c(CO)noc2-3)cc1`, the growth is 5.3% (active).

For `CC(=O)Cc1cccnc1`, the growth was 116% (inactive).

`CC(/C=C/C=C(\C)[C@H](O)[C@H](C)C(=O)O[C@H]1C[C@H](C)C=C2C=C[C@@]3(C)O[C@@H](O)CC(=O)[C@]3(C)[C@H]21)=C\C=C\C(=O)O`: the growth is 2.71% (active).

As for `Nc1nc(-c2cc3c(cc2Cl)NC(=O)/C3=C/c2ccccc2)cs1`, the growth is 29.8% (inactive).

Regarding `C=CC(=O)NC(=O)Nc1ccccc1Cl`, the growth was 68.7% (inactive).

For the compound `CCOC(=O)c1noc2c1CCc1c-2cn(Cc2ccc(OC)cc2)c1-c1cc(OC)c(OC)c(OC)c1`, the growth is 3.47% (active).

As for `C=C1C(=O)O[C@H]2[C@H]1CC/C(COC(=O)OC/C1=C/CC[C@@]3(C)O[C@H]3[C@H]3OC(=O)[C@@H](CN(C)C)[C@@H]3CC1)=C\CC[C@@]1(C)O[C@@H]21`, the growth was -90.3% (active).

For `CC1CCC(C(C)C)C(NN)C1` (stereo unspecified), the growth was 113% (inactive).

Turning to `Cc1cc(SCc2ccc(Cl)cc2Cl)nc(SCc2ccc(Cl)cc2Cl)n1`, the growth is 102% (inactive).

On to `CCCC(C)(C)COC(=O)c1cccc(N)c1`, for which the growth was 102% (inactive).

Take `O=C1C(Cl)=C(Nc2cccc3cc4ccccc4nc23)C(=O)c2ccccc21`: the growth was 64.4% (inactive).

For `CN(C)CCCOc1c(Br)cc(/C=C/C(=O)N(C)CCc2cc(Br)c(OCCCN(C)C)c(Br)c2)cc1Br`, the growth was 75.7% (inactive).

With `Nc1nccc(=S)[nH]1`, the growth was 109% (inactive).

In the case of `C=C1C(=O)O[C@H]2[C@H]1CC/C(COC(=O)CCCC(=O)OC/C1=C/CC[C@@]3(C)O[C@H]3[C@H]3OC(=O)C(=C)[C@@H]3CC1)=C\CC[C@@]1(C)O[C@@H]21`, the growth was -46.6% (active).

Turning to `O=C(NNC(=O)c1ccc([N+](=O)[O-])cc1)c1ccc([N+](=O)[O-])cc1`, the growth is 104% (inactive).

Consider `COc1cc(C(=O)NNC(=O)c2ccccc2C(=O)O)cc(OC)c1OC`, for which the growth was 29% (inactive).

Take `O=S(c1ccccc1)c1ccc2nnnn2n1` (stereo unspecified): the growth is 83.8% (inactive).

As for `Cc1ncc(CO)c(C(=O)O)c1O`, the growth is 94.8% (inactive).

With `CCOC(=O)c1noc2c1CCc1cn(Cc3cc(OC)cc(OC)c3)cc1-2`, the growth was 103% (inactive).

With `CCCCCC/C=N/Nc1ccc([N+](=O)[O-])cn1`, the growth was 103% (inactive).

As to `CC[C@@]1(O)C(=O)OCc2c1cc1n(c2=O)Cc2c-1nc1ccccc1c2/C=N/OC(C)(C)C`, the growth is -27.3% (active).

Regarding `CC(=O)Oc1ccc(C(OC(C)=O)OC(C)=O)cc1`, the growth is 103% (inactive).

As for `C=C1C(=O)O[C@H]2[C@H]1CC/C(COC(=O)n1ccnc1C)=C\CC[C@@]1(C)O[C@@H]21`, the growth was 73.7% (inactive).

Turning to `C=C1C(=O)O[C@H]2[C@H]1CC/C(C(=O)NCCOCCOCC(=O)Nc1ccc(OC)c(C(N)=O)c1O)=C\CC[C@@]1(C)O[C@@H]21`, the growth is 84.3% (inactive).

As for `Cc1cc(C)c(O)c(C(=O)CC(Br)C(=O)O)c1` (stereo unspecified), the growth was 108% (inactive).

For `COc1ccc(-c2ccc(NC(=O)Nc3cccc(C(F)(F)F)c3)c(C)n2)cc1`, the growth is 41.9% (inactive).

`COc1ccc(Cn2cc(COc3ccc4c5ccnc(C)c5n(CCCc5ccccc5)c4c3)nn2)cc1`: the growth is 76% (inactive).

`O=S(=O)(O)c1ccc(F)cc1`: the growth is 106% (inactive).

As for `Cc1nccc2c3ccc(OCc4cn(Cc5ccc(Br)cc5)nn4)cc3n(CCCc3ccccc3)c12`, the growth was 82.1% (inactive).

As for `Cl[C@@H]1CCO[C@H](c2cc3ccccc3c3ccccc23)C1`, the growth is 108% (inactive).

For the compound `Nc1ncnc2c1c(C(F)(F)F)cn2[C@@H]1O[C@H](CO)[C@@H](O)[C@H]1O`, the growth is 5.78% (active).

For `C#C[C@@]1(O)[C@@H](CO)O[C@@H](n2cc(Br)c3c(Cl)ccnc32)[C@@H]1O`, the growth was -9.54% (active).

For the origin of these results see PubChem BioAssay (NCI).
